Apoferritin bind – qHTS Assay for Identification of Novel General Anesthetics; 0.074% of 350,000 active; apoferritin/1-aminoanthracene competitive binding, fluorescence; Ferritin light chain (Equus caballus), P02791; Potency, µM (doses to about 77.5 µM), for the others: at the highest dose activity change, negative = displacement, actives largely listed as inhibitors; AID 485281, 2010; note: % is set by controls: 0 for no effect and ±100 for the full control effect; nearly all actives have a fitted effect of over 20% in size
Target sequence (P02791 2-175 limits assumed): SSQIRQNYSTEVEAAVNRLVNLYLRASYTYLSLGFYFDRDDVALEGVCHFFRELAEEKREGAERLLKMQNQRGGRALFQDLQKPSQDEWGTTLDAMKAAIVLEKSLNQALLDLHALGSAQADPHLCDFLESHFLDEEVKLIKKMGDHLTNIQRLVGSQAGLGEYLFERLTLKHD
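In PBS, apoferritin at 10 uM is loaded with 1-AMA from a 50% saturated solution. After 10 min of compound exposure at ambient temperature, reduced 535 nm fluorescence indicates probe displacement.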
GRP78 ERSR act – qHTS for Inducers of the Endoplasmic Reticulum Stress Response (ERSR) in Human Glioma: qHTS; U87-MG GRP78 promoter luciferase reporter, 16 h; 0.02% of 420,000 active; Potency, µM, inactives show at the highest dose activation, usual class: activators; AID 602332, 2012; note: series mostly up to about 76 µM; % of control where 0% means no effect; nearly all actives have a fitted effect of over 35% in size
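Stably transfected U87-MG human glioma cells carrying a GRP78-based luminescent sensor were seeded at 1000 cells/well, pin-dosed with compounds and incubated 16 h. Luciferase reagent was then added, and end-point luminescence was read after 10 min at room temperature.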
ALOX12 inh – Primary qHTS assay for inhibitors of human arachidonate 12S-lipoxygenase (ALOX12): Round 2; Polyunsaturated fatty acid lipoxygenase ALOX12 (Homo sapiens), P18054; purified 12hLO, xylenol orange hydroperoxide absorbance; Potency, µM (top dose mostly 108 µM), inactives show at the top dose activity change, negative = inhibition, hits mostly inhibitors; 1.1% of 580,000 active; note: % is set by controls: 0 for no effect and ±100 for the full control effect
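Hydroperoxide product was detected by ferrous iron/xylenol orange as the 573 to 405 nm absorbance ratio. Arachidonic acid at 40 uM (final) was turned over for 30 min at room temperature by 150 nM human 12hLO, pH 7.0 Hepes buffer, after 15 min compound preincubation.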
Chronic BCR inh – qHTS Assay to Find Inhibitors of Chronic Active B-Cell Receptor Signaling; ABC-DLBCL IkBa-CBG/CBR reporter, luminescence ratio, 4 h; Potency, µM (series often up to 46.1 µM), for inactives: top-dose activity change, negative = inhibition, usual class: inhibitors; 0.05% of 340,000 active; AID 493014, 2011; active = well fitted inhibition curve with a large enough effect in the signal ratio, with a control signal flat, not every such curve was filed as active; inconclusive = small, poorly fitted or top-dose-only effect, or effect the other way, or a change in a side signal; the % refers to the signal ratio;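 note: plate controls were basal doxycycline-induced cells for no effect and cells given 10 µM MG132 for full effect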
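Cell line TMD8 (human ABC DLBCL), stably expressing tet-inducible CBG68-IkBa fusion and CBR; IMDM/0.5% FBS; cpd up to 46 uM; dox induction, 4 h, 37C/5% CO2; dual luminescence; green/red ratio; MG132 control.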
* = called active by the depositor; i = inactive; ? = inconclusive; . = no result shown; ! = a repeat was not active; [ ] = another dose, or the depositor's remark. Compounds with a hit are over-represented: about 1.1% of the library has one in this group of screens. Unless noted, calls come from the whole dose curve; as a rule, active = well fitted curve in the direction sought with a large enough effect; inconclusive = small, poorly fitted or top-dose-only effect, or another doubt; inactive = no such curve, though single readings can be large; an effect the other way counts as inactive or inconclusive. Potency is the fitted concentration of half-maximal effect.

SMILES	Apoferritin bind	GRP78 ERSR act	ALOX12 inh	Chronic BCR inh
O=C(COc1ccccc1[N+](=O)[O-])OCC(=O)c1ccc(Br)s1	.	-4%	45µM*	4%
CC(Sc1nnc2ccccn12)C(=O)N1CCN(Cc2ccccc2)CC1 (configuration not stated)	.	.	1%	.
Cc1ccc(C(C[N+](=O)[O-])c2c(-c3ccccc3O)[nH][nH]c2=O)cc1 (configuration not stated)	-5%	?	40µM*	?
CC(=O)c1ccc(S(=O)(=O)N2CCN(C(=O)c3cc(C)no3)CC2)cc1	.	.	-3%	.
C[N+](C)(C)CCOC(=O)C1(c2ccccc2)CCCC1	-9%	-5%	154%	?
COc1ccc2c(c1)c(/C=C/c1cc[n+](C)cc1)cn2C	-9%	-1%	50µM*	?
COc1cc(C)c(NC(=O)C(C)Oc2ccc(F)cc2)cc1OC (configuration not stated)	.	.	-17%	.
O=C(CNc1cccc2ccccc12)N/N=C/c1ccc(C(=O)O)cc1	6%	4%	3%	-2%
CC1CC2=C(NC(=S)NC2c2ccc(F)cc2)/C(=C/c2ccc(F)cc2)C1 (configuration not stated)	-23%	0%	25µM*	-1%
CC(C)(C=O)C1=CC(=O)c2ccccc2C1=O	-3%	-13%	40µM*	?
CC(C)(C)c1ccc(C(=O)NC(=S)Nc2ccc(N3CCOCC3)cc2)cc1	-8%	-2%	?	-2%
CC(C)(C)C(=O)Nc1cc(C(F)(F)F)ccc1N1CCOCC1	-10%	-4%	-5%	?
Cc1cccc(NC(=S)Nc2ccccn2)c1	-10%	6%	28µM*	?
Cc1ccccc1C(=O)NC(NC(C)C)C(Cl)(Cl)Cl (configuration not stated)	.	.	2%	.
O=C(NCCNCc1c[nH]c2ccccc12)c1ccc(F)cc1	.	.	7.9µM*	.
COc1ccc([C@H]2N[C@]3(CCCN(Cc4ccc(F)cc4)C3=O)[C@H]3C(=O)N(Cc4ccccc4)C(=O)[C@@H]23)cc1	.	-6%	35µM*	.
CS(=O)(=O)Nc1ccccc1C(=O)NCCSc1ccc(Cl)cc1	-17%	-2%	-6%	0%
COc1cc(/C=C/C(O)=C/C(=O)/C=C/c2ccc(O)cc2)ccc1O	.	-10%	13µM*	?
COc1ccc(CN2CCC(C(=O)NC(C)c3cccc4ccccc34)CC2)cc1 (configuration not stated)	.	0%	.	.
CCOC(=O)C1CCCN(CC(=O)/C=C2/N(C)c3ccccc3C2(C)C)C1 (configuration not stated)	4%	-3%	?	0%
CN(C)c1ccc(C(=O)N2CCC3(CC2)NC(=O)N(c2ccccc2)N3)cc1	.	.	2.8µM*	.
Cc1nn(C)cc1C(=O)N1C[C@@H](CO)[C@H](c2ccncc2)C1	.	.	50µM*	.
COc1ccc(NC(=S)NC(=O)/C=C/c2ccco2)c(OC)c1	?	-3%	35µM*	-6%
CCOc1ccc(Nc2nc(-c3cc(C)ccc3C)cs2)cc1	.	.	3%	.
O=C(/C=C/c1ccc(Cl)cc1)Nc1ccc(N2CCOCC2)cc1	-3%	-1%	-11%	8%
SMILES	Apoferritin bind	GRP78 ERSR act	ALOX12 inh	Chronic BCR inh
O=C(/C=C/c1ccc(O)c(O)c1)OCCc1ccccc1	?	?	11µM*!	.
COc1ccc(/C(O)=C2\C(=O)C(=O)NC2c2ccc(Cl)cc2)cc1F (configuration not stated)	.	.	11µM*	.
S=C(NCCSc1ccc(Cl)cc1)NC1CCCC1	.	.	28µM*	.
Cn1c(Oc2ccc(-c3ccc(Br)cc3)cc2)c(C#N)c(=O)n(C)c1=O	.	.	13µM*	.
CCCOc1cccc(C(=O)Nc2ccc(OCCC)c3ncccc23)c1	.	.	28%	.
COc1ccc(Cl)cc1NC(=S)NCCO	-1%	-5%	-21%	-1%
COc1ccc(Br)c(C(=O)Oc2ccccc2OC)c1	.	.	11%	.
COc1ccc(-c2cc(OC(=O)c3cccc(Br)c3)c3c(C)oc(C)c3c(=O)c2)cc1	.	.	4.5µM*	.
CC(C(=O)NNS(=O)(=O)c1cccc(C(F)(F)F)c1)n1nnc(N2CCOCC2)n1 (configuration not stated)	-3%	1%	3.5µM*	-1%
COc1ccc(-c2cc(C(=O)NCc3ccc(F)cc3)c3ccccc3n2)c(OC)c1	.	.	16µM*	.
Cc1ccc(-c2ccc(C(=O)Nc3ccccc3)o2)c2ccccc12	6%	3%	-18%	?
CCc1cccc(NC(=O)C2CCCN(c3cnn(Cc4ccccc4)c(=O)c3)C2)c1 (configuration not stated)	.	.	40µM*	.
Nc1ncccc1CN1CCC2(CC1)COCCN2C(=O)OCc1ccccc1	.	.	12%[176 µM]	.
C/C=N/NC(=O)CCCCC(=O)N/N=C/C	.	.	17%	.
CCc1nnc(NS(=O)(=O)c2ccc(NC(=S)NC(=O)c3ccc(F)cc3)cc2)s1	-5%	-1%	22µM*	?
COc1ccc(-n2c(=O)c(CCc3ccccc3)nc3cnc(N4CCN(C)CC4)nc32)cc1	.	-6%	13µM*	.
S=C(NCc1ccco1)Nc1ccc(Cl)c(Cl)c1	?	4%	28µM*	?
CC(=O)Nc1ccc(NC(=O)c2ccc(S(=O)(=O)N(C)c3ccccc3)cc2)cc1	.	-3%	27%	?
CCN(CC)CCC(=O)N1c2ccccc2Sc2ccc(NC(=O)OC)cc21	-10%	?	28µM*	?
CCOC(=O)C1=C(N)Oc2cc(O)ccc2C1c1ccc(Br)cc1 (configuration not stated)	-22%	-6%	25µM*!	?
COc1ccc2nc(C)c(C(=O)Nc3cc(C)ccn3)cc2c1	.	.	-17%	.
COc1cccc(NC(=S)N/N=C2\CC3CCC2(C)C3(C)C)c1 (configuration not stated)	2%	11%	35µM*	11%
Cc1c(CC(=O)NCc2cccc(Cl)c2)c(=O)oc2c(C)c(O)ccc12	.	.	-12%	.
CCc1nc(NCCN2CCOCC2)c2oc3ccccc3c2n1	-9%	-4%	14µM*	?
Cc1cccc(Nc2nc(C)c(C(=O)Nc3ccccc3)s2)c1	.	.	13µM*	.
SMILES	Apoferritin bind	GRP78 ERSR act	ALOX12 inh	Chronic BCR inh
C=CCNC(=S)N/N=C/c1ccc(N(CC)Cc2ccccc2)cc1	i	-3%	50µM*	2%
COc1cccc(C2CC(=O)Nc3nc(N)sc32)c1OCc1ccc(F)cc1 (configuration not stated)	.	.	2µM*	.
Cc1cccc(CNc2cc(-c3cccc(NS(C)(=O)=O)c3)ncn2)c1	-15%	6%	35µM*	.
CN(C)C(=O)c1ccc(-c2nccc(NCc3ccccc3)n2)cc1	.	-2%	45µM*	.
S=C(NCCC(c1ccccc1)c1ccccc1)Nc1ccc(Cl)cc1	46%	-5%	?	?
CNC(=O)[C@@H](c1ccc(Cl)cc1)N1CCC[C@H]1C(=O)NCCN1CCCC1	.	.	0%	.
